PubChem BioAssay AID1159537 (DiRusso Lab, Biochemistry Department, University of Nebraska, 2015)
The whole screen tested about 44,000 compounds, of which about 370 (0.84%) were called active. This is one part of a sample in which actives are shown more often than they occur. The rule behind the calls is not given here.

Test: compounds raising algal triacylglycerol storage – qHTS, Chlamydomonas reinhardtii, primary screen (AID 1159537);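 note: hits raise Nile Red signal meaning more stored TAG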
Details: Chlamydomonas reinhardtii TAG, Nile Red fluorescence, 72 h; screened at 10 µM (by protocol)

Structure (SMILES) | outcome
CC(=O)NC1=C(N2CCN(Cc3ccccc3)CC2)C(=O)c2ccccc2C1=O | active
c1ccc(CCc2nc(-c3ccncc3)no2)cc1 | active
O=C(CCCc1ccccc1)Nc1cccc(Cl)c1 | inactive
Cc1ccc(C(=O)N(Cc2ccccc2)C(C)C)cc1[N+](=O)[O-] | inactive
CC(=O)c1ccc(-c2ccc(C=O)o2)cc1 | inactive
CC(=O)Nc1ccc(CN2CCOCC2)cc1 | inactive
Cc1cc(=O)[nH]c(SCc2ccc(Cl)cc2)n1 | inactive
O=C1CC(NCCc2ccccc2)C(=O)N1c1ccc(F)cc1 (stereo unspecified) | inactive
C(=C\c1ccccc1)/CN1CCN(CC2CCCCC2)CC1 | active
Cc1ccc(CN2CCOCC2)c(C)c1 | inactive
CC1CCCN(CCCCOc2ccccc2F)C1 (stereo unspecified) | inactive
COc1c(S(=O)(=O)NCc2ccncc2)ccc(Cl)c1Cl | inactive
Cc1cccc(NC(=O)c2ccc(Cl)c(Cl)c2)c1C | inactive
CNC(=O)CN(c1ccc(F)cc1)S(C)(=O)=O | inactive
CCOc1ccc(C(=O)NCCc2ccc(F)cc2)cc1 | inactive
Cc1ccc(C(=O)Nc2cccc(O)c2)cc1S(=O)(=O)N1CCC(C)CC1 | inactive
Clc1ccc(OCCCCN2CCOCC2)c(Br)c1 | active
O=C(Nc1cccc(F)c1)N1CCN(c2ccccc2F)CC1 | inactive
O=C1CCC(=O)N1c1ccc(S(=O)(=O)c2ccc(N3C(=O)CCC3=O)cc2)cc1 | inactive
CCOc1ccc2nc(SCC(=O)NC(C)=O)sc2c1 | inactive
Cc1ccc(S(=O)(=O)N2CCC(N3CCCCCC3)CC2)cc1 | inactive

Structure (SMILES) | outcome
O=C(O)c1ccc(C(=O)O)c(S(=O)(=O)c2cc(C(=O)O)ccc2C(=O)O)c1 | inactive
CNC(=O)C(=O)NCCc1ccccc1 | inactive
Clc1ccc(OCCOCCN2CCCC2)c(Br)c1 | active
COc1cccc(NC(=O)CN2CCN(c3nc4ccc([N+](=O)[O-])cc4s3)CC2)c1 | inactive
O=C(NCCc1ccc(F)cc1)C1CC(=O)N(c2ccccc2)C1 (stereo unspecified) | inactive
Cc1ccc(SCC(=O)Nc2ccc3c(c2)OCCO3)cc1 | inactive
Clc1ccc(OCCN2CCCCCC2)cc1 | inactive
COc1ccc(OC)c(NC(=O)CC2CCCCC2)c1 | inactive
O=C(Nc1ccc(OCC(=O)N2CCOCC2)cc1)c1cc(F)c(F)cc1Cl | inactive
Cc1cc(C)nc(NS(=O)(=O)c2ccc(N/C=C\C(=O)c3cccs3)cc2)n1 | inactive
CCc1ccc(OCCN2CCCC(C)C2)cc1 (stereo unspecified) | inactive
CC1(C)CC(=O)c2cnc3cc(-c4ccccc4)nn3c2C1 | inactive
O=C(Nc1ccc([N+](=O)[O-])cc1Br)c1ccncc1 | inactive
Clc1cc(Br)ccc1OCCCCN1CCOCC1 | active
O=S(=O)(NCCN1CCOCC1)c1ccc(I)cc1 | inactive
O=C1NCCCc2nc(N3CCOCC3)sc21 | inactive
NC(=O)c1sc2cc([N+](=O)[O-])ccc2c1Cl | inactive
CCc1ccc(N2CC(C(=O)NC(C)CC)CC2=O)cc1 (stereo unspecified) | inactive
O=C(Nc1ccc(C(=O)N2CCOCC2)cc1)C1COc2ccccc2O1 (stereo unspecified) | inactive
CC(C)(C)C1CCC(NCc2ccncc2)CC1 (stereo unspecified) | active
COc1cc(C=O)ccc1OCCOc1ccc(C)cc1Br | inactive

Structure (SMILES) | outcome
COc1ccc(CC(=O)NC(c2ccccc2)c2ccccc2)cc1OC | inactive
CCCCOc1ccc(N2C(=O)CC(N3CCN(c4ncccn4)CC3)C2=O)cc1 (stereo unspecified) | inactive
O=C(NCc1ccncc1)C(=O)NCc1ccco1 | inactive
Cc1cc(C)c(NC(=O)c2ccc(F)cc2)c(C)c1 | inactive
CCc1cccc(C)c1NC(=O)c1cc(OC)cc(OC)c1 | inactive
Cc1ccc2c(Cl)c(C(=O)Nc3cc(S(N)(=O)=O)ccc3C)sc2c1 | inactive
Cc1ccc(OCCOCCN2CCOCC2)c([N+](=O)[O-])c1 | active
Cc1nnc(NC(=O)CSc2nnnn2-c2ccc(Cl)cc2)s1 | inactive
O=C(COc1ccc(Cl)cc1)Nc1ccc(F)c(F)c1 | inactive
CCOc1ccccc1NC(=O)COc1ccc(Br)c(C)c1 | inactive
Cc1cc(C)c(S(=O)(=O)NCCCN2CCOCC2)cc1Br | active
NC(=O)CN(Cc1ccccc1Cl)S(=O)(=O)c1ccc(Cl)cc1 | inactive
Cc1cc(Cl)ccc1NC(=O)c1cccnc1 | inactive
CCCC1CCc2c(sc(NC(=O)C3C4C=CC(C4)C3C(=O)O)c2C(N)=O)C1 (stereo unspecified) | inactive
COc1ccc(-c2cn3c4ccccc4n(CCN4CCOCC4)c3n2)cc1 | inactive
O=C(CCN1CCCC1)Nc1ccc2c(c1)CCC2 | inactive
O=C(COc1cccc([N+](=O)[O-])c1)Nc1ccc(-c2nnc(-c3ccco3)o2)cc1 | inactive
CS(=O)(=O)N(CC(=O)N1CCCC1)c1ccc(I)cc1 | inactive
Clc1ccc(-c2nnc3ccc(NCc4ccccc4)nn23)cc1 | inactive
COc1cccc(NC(=O)Nc2nnc(-c3cccc(OC)c3)s2)c1 | inactive
CC(=O)c1cc2c(cc1NC(=O)c1ccccc1Cl)OCCO2 | inactive

Structure (SMILES) | outcome
COc1ccccc1CNC1CCC(C)C1 (stereo unspecified) | inactive
Cc1ccc(NS(=O)(=O)c2ccc(C(C)(C)C)cc2)cn1 | inactive
O=C(COc1ccc(Br)cc1)N1CCN(c2ccccc2F)CC1 | inactive
COc1ccc(N(CC(=O)N(C)Cc2ccccc2)S(C)(=O)=O)cc1OC | inactive
O=C1CC(N2CCCCCC2)C(=O)N1c1ccccc1 (stereo unspecified) | inactive
CC1(C)Cc2ccccc2/C(=C(\C#N)C(=O)Nc2cccc([N+](=O)[O-])c2)N1 | inactive
CC(C)c1ccc(OCC(=O)N2CCCC2)cc1 | inactive
CC(=O)Nc1ccc(CN2CCN(c3ccc(C(C)=O)cc3)CC2)cc1 | inactive
OCCN1CCN(C2CCN(Cc3ccc(Cl)cc3)CC2)CC1 | inactive
CCOC(=O)N1CCN(C2CCN(CC)CC2)CC1 | inactive
O=C1C(=O)N(c2ccccc2)C(c2ccccc2[N+](=O)[O-])C1=C(O)c1ccccc1 (stereo unspecified) | inactive
O=C(Nc1cccc(Cl)c1)Nc1ccccn1 | inactive
Cc1cc(OCCN2CCOCC2)nc(NCc2ccccc2)n1 | inactive
COc1ccc(N=C2NC(=O)CC(C(=O)Nc3ccc(Cl)cc3)S2)cc1 (stereo unspecified) | inactive
CCc1ccc(NC(=O)Nc2ccccc2)cc1 | inactive
CCOc1ccc(CN2CCCN(C)CC2)cc1 | inactive
Cc1cc(N/C=C/C(=O)c2cccs2)no1 | inactive
Cn1c(SCC(=O)Nc2ccccc2)nc2ccccc21 | inactive
